The results in this text go back to the supplement of paper PMC3334620.

Whole data set: some 33,000 sequences, median “E-score (-0.5 to 0.5)” near -0.04, cut for the highest 2% near 0.36. The sample as a whole holds a higher share of the highest values than the screen did.

The target of this assay is T1, Hmlalpha2 (UniProt P0CY09).
T1 sequence: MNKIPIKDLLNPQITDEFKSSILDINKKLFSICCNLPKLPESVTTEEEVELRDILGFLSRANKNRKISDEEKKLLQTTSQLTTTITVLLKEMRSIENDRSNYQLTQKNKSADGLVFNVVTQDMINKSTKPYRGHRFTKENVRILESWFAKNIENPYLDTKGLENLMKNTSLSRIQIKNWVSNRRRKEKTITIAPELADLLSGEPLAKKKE
Briefly: PBM E-score (8-mer binding enrichment) (E-score (-0.5 to 0.5)); higher = stronger / more preferred TF binding. The following applies: protein concentration: 200 nM; construct: GST-full length. The method, boiled down:
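The E-score, a modified Wilcoxon-Mann-Whitney statistic, was computed by the Universal PBM Analysis Suite for every ungapped eight-base word pooled with its reverse complement. Scans behind it were normalised with masliner after bound GST-tagged yeast transcription factors were detected with fluorescent anti-GST. The proteins, at about 100-200 nM, had been applied to universal all-10-mer Agilent arrays made double-stranded by primer extension.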
Take GTTTTAAA: the “PBM E-score” value was 0.22. To CGAGCATA belongs -0.325; to AATACGCC, 0.0351. Regarding AAATGCCG, the “PBM E-score” value turned out to be -0.02. Regarding GCATTTCA, the “PBM E-score” value is -0.082. To CGTACATA belongs 0.363; to GGATCCAA, -0.0601; to TGTTATAA, 0.399. In the case of ATTAGCGC, the “PBM E-score” value turned out to be 0.0131.

Consider ATACATAC, for which the “PBM E-score” value stood at 0.386. Turning to ATTTACTC, the “PBM E-score” value is 0.301. As for GGATCCTA, the figure is -0.154.

CATGCGAC: the “PBM E-score” value was 0.0966.

Consider CGGTGGAC, for which the “PBM E-score” value stood at -0.136. For the sequence GAGGAGAA, the “PBM E-score” value was -0.191. As for CGTATCCA, the figure is -0.0445. AGTGTGTC: the “PBM E-score” value came out at 0.174. To AAGCGTCT belongs -0.232; to CCTGTAAA, 0.328. In the case of CTTTACCA, the “PBM E-score” value amounted to 0.0599.

As for GAAGCGGC, the “PBM E-score” value worked out at -0.131.

GTACAGAC: the “PBM E-score” value worked out at 0.17. To ATACATGC belongs 0.427; to CATGAGTC, 0.175. As for ATGTATCG, the figure is 0.323; as for TCTTAAAA, -0.0174; as for CGTAAGAA, 0.106.

As for TCTACACA, the “PBM E-score” value amounted to 0.445.

GTGCGTGA: the “PBM E-score” value stood at 0.192. On to GGGATGTA, for which the “PBM E-score” value came out at 0.328. To GGGGTGTA belongs 0.0612; to CCTCTTCG, -0.127; to CAACTAAA, 0.176. For GTCATGTA, the “PBM E-score” value came to 0.442. To GAATTTGA belongs -0.109; to GATTACAA, 0.438.

Consider ACATGATC, for which the “PBM E-score” value is 0.426.

For the sequence TGTTAACA, the “PBM E-score” value turned out to be 0.426. To GGCATGCA belongs 0.128; to CACATGCG, 0.141. As for AGGTATGG, the “PBM E-score” value was found to be -0.317. In the case of TGTTTAAA, the “PBM E-score” value was 0.34.

Regarding TACGCGCA, the “PBM E-score” value came out at 0.252. For the sequence CGCTGAGA, the “PBM E-score” value was -0.139. In the case of AAGAGATG, the “PBM E-score” value is -0.0147. As for CACAAACG, the figure is 0.241; as for AACAAGGC, 0.219. To ACACGTAG belongs 0.351. As for ACCATGGT, the figure is -0.0519. Turning to GGTGGACA, the “PBM E-score” value was determined as -0.0373. Take ATGTAAAT: the “PBM E-score” value was 0.477. Consider ATATAATA, for which the “PBM E-score” value was 0.199. As for CTGTTACA, the figure is 0.281; as for ACACGAGG, 0.292. Turning to CCCTCAGA, the “PBM E-score” value was -0.285. Take TATAAACA: the “PBM E-score” value is 0.358. To AGATGGAT belongs -0.265; to GTCACACA, 0.15. As for AGCGGGGA, the figure is -0.24. As for CACGCGTG, the “PBM E-score” value was 0.374. For TGTAACAA, the “PBM E-score” value was found to be 0.384.

In the case of ATACCTGA, the “PBM E-score” value is 0.0295. Consider CGATGATA, for which the “PBM E-score” value is 0.0847. Take CTGATACC: the “PBM E-score” value came out at -0.15. To TATTTACA belongs 0.463; to AACAACAC, 0.375.

For CTTTCTGA, the “PBM E-score” value amounted to 0.0509. As for AACATGGT, the figure is 0.384; as for ATGTACAG, 0.289.

With TACACAGA, the “PBM E-score” value amounted to 0.424. To CTAACACC belongs 0.153; to AGTATTAA, 0.249; to CATACCGG, -0.154. Turning to CCACGTAA, the “PBM E-score” value is 0.33. As for CATTAACG, the figure is 0.277; as for ACTCGACA, 0.203.

With GTAATAGA, the “PBM E-score” value amounted to 0.257. To CAACACGC belongs 0.367; to ATGTTGTG, 0.362.

As to AAACAACT, the “PBM E-score” value is 0.0928. To AGTTTTAA belongs 0.169; to CCACGATA, -0.11; to GAATTACA, 0.444.

Regarding TACTTACA, the “PBM E-score” value is 0.379. As for AACTCTTG, the “PBM E-score” value is -0.084.

For AATCCGGT, the “PBM E-score” value worked out at -0.0356.

On to AGTTACAG, for which the “PBM E-score” value was found to be 0.0744. To ATGCGTTC belongs 0.122; to ACCTGCAG, -0.0825. To ATGTACAA belongs 0.433; to ATAAAGAA, 0.0809.

Consider CGCTGATC, for which the “PBM E-score” value worked out at -0.177.

Take GAGTGTTA: the “PBM E-score” value turned out to be 0.21. Turning to AATTACGA, the “PBM E-score” value turned out to be 0.338. Turning to CTGTAGAA, the “PBM E-score” value is 0.161.

For CGTCCTAA, the “PBM E-score” value was -0.108. For the sequence CCCTGACG, the “PBM E-score” value is -0.351. As for GGCAGCCC, the figure is -0.418. As for GCGCATGA, the figure is -0.252; as for ATTAATGA, 0.0848. To AGTGTTCG belongs 0.089; to CCATGAAC, -0.0422.

Consider TCACGACA, for which the “PBM E-score” value amounted to 0.116. As for ATGTATGA, the figure is 0.296; as for AAGGATCT, -0.17.

As to CCGTGTAG, the “PBM E-score” value stood at 0.452. To AGTCTAGG belongs -0.15; to AAGGTAAC, 0.0918; to AGGGTACG, 0.0138. To ATTAACAC belongs 0.455. For the sequence GCATTACA, the “PBM E-score” value stood at 0.428. To GCACGATA belongs 0.154; to TGTACACA, 0.418.
